According to PubChem BioAssay (NCATS):
Inconclusive results are not listed. Where a call stands in place of a potency, no number is given. Activity calls are given as the source filed them. Calls come from the whole dose curve; as a rule, active = well fitted inhibition curve with a large enough effect; inconclusive = small, poorly fitted or top-dose-only effect; inactive = flat fitted curve, though single readings scatter.

What was measured:
[1] = target: Glutathione peroxidase 1 (Homo sapiens) (UniProt P07203); assay: Primary qHTS Assay for Inhibitors of Recombinant Selenoprotein Glutathione Peroxidase 1 (GPX1) (AID 1845191)
Chain of Glutathione peroxidase 1 (Homo sapiens) (P07203 whole entry, looked up): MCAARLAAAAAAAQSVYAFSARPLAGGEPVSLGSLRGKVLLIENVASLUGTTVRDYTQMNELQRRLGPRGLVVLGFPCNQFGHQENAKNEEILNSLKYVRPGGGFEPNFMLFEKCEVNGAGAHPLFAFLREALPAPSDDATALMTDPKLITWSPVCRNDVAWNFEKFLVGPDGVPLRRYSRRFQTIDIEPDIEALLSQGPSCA
In short: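 10 nM GPX1 + cpd, 30 min RT; start w/ 1 mM GSH, 0.5 mM cumene hydroperoxide, 0.5 mM NADPH, 100 nM GR, 0.01% BSA; buffer 50 mM Tris-HCl pH 7.5, 2 mM EDTA, 150 mM NaCl; Fl 340/450, 0 & 15 min.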

[2] = target: Phospholipid hydroperoxide glutathione peroxidase GPX4 (Homo sapiens) (UniProt P36969); assay: Primary qHTS Assay for Inhibitors of Recombinant Selenoprotein Glutathione Peroxidase 4 (GPX4) (AID 1845192)
Chain of Phospholipid hydroperoxide glutathione peroxidase GPX4 (Homo sapiens) (P36969 whole entry, looked up): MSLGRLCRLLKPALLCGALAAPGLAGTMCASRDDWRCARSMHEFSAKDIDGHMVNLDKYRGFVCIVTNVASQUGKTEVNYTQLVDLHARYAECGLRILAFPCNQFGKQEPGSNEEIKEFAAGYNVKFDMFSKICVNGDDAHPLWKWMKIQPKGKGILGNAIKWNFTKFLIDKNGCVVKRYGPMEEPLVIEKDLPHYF
In short: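 NADPH consumption, followed by fluorescence at 340/450 nm between 0 and 15 min, reports GPX4 activity via coupled glutathione reductase (100 nM). Enzyme 200 nM was pre-exposed to compound 30 min; 0.5 mM cumene hydroperoxide and 1 mM GSH served as substrates.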
Note: nearly all actives have a fitted effect of over 65% in size.

SMILES	Potency [1]	Potency [2]
C[C@@H]1O[C@@H](OC[C@H]2O[C@@H](Oc3c(-c4ccc(O)c(O)c4)oc4cc(O)cc(O)c4c3=O)[C@H](O)[C@@H](O)[C@@H]2O)[C@H](O)[C@H](O)[C@H]1O	inactive	inactive
CC1(C)S[C@@H]2[C@H](N=CN3CCCCCC3)C(=O)N2[C@H]1C(=O)O	inactive	inactive
O=C(O)/C=C/c1ccc(Cn2ccnc2)cc1	inactive	inactive
CC(C)c1cc2c(cc1S(=O)(=O)O)[C@@]1(C)CCC[C@@](C)(C(=O)O)[C@@H]1CC2	inactive	inactive
NC(N)=NS(=O)(=O)c1ccc(N)cc1	inactive	inactive
CCCCCCCC(=O)OCC(O)CO (centres undefined)	inactive	inactive
CC(=O)OCC(COC(C)=O)OC(C)=O	inactive	inactive
CC(=O)N(CC(O)CO)c1c(I)c(C(=O)NCC(O)CO)c(I)c(C(=O)NCC(O)CO)c1I (centres undefined)	inactive	inactive
COc1ccccc1OC(=O)Oc1ccccc1OC	inactive	inactive
CN1C(=O)CC(c2ccccc2)C1=O (centres undefined)	inactive	inactive
NC(=O)CCCCC1CCSS1 (centres undefined)	inactive	inactive
CC(=O)Nc1ccc(C(=O)O)cc1	inactive	inactive
